PubChem BioAssay AID651820 (National Center for Advancing Translational Sciences (NCATS), 2012)
The whole screen tested about 340,000 compounds, of which about 12,000 (3.5%) were called active. Another 18% or so got no clear call; they are omitted. What follows is part of a selection rich in actives, with near analogues and random picks from the rest. A number with no mark means an inactive call. The call rests on the fitted dose curve; in most records, active means well fitted inhibition curve with a large enough effect; inconclusive means small, poorly fitted or top-dose-only effect, or another doubt; inactive means no such curve, though single readings can be large or run the other way.

assay: qHTS Assay for Inhibitors of Hepatitis C Virus (HCV); conditions: Huh7.5.1 HCVcc-Cre infection, luciferase reporter, 44 h; series mostly up to 41.8 µM; activity change, negative = inhibition: at the top concentration
How it was run: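 1,000 cells/well; 4 h culture; + compound; + HCVcc-Cre (~0.5 moi); 44 h; luciferase substrate, RT 15 min; read 15 sec.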
On the % scale 0 is the no-effect control and ±100 the full control effect; potency means the concentration at half of the fitted maximal effect.

Structure (SMILES) | activity change, negative = inhibition | Potency
O=C(CCN1CCN(C/C=C/c2ccccc2)CC1)Nc1ccccc1Cl | -5.92% | 
CN1CCOC1c1ccc(C2OCCN2C)cc1 (configuration not stated) | 17.6% | 
O=c1c2ccccc2ncn1CCc1ccncc1 | -0.693% | 
COc1ccc2nc(Nc3nc(-c4ccncc4)cs3)sc2c1 | -22% | 
COc1cccc(Oc2ccc(N)cc2)c1 | -21.4% | 
COc1ccc(CCN(C)C(=O)C2CCCN(Cc3ccc(OC)c(OC)c3)C2)cc1OC (configuration not stated) | 2.61% | 
O=C(CCNC(=O)c1ccc(Cl)cc1)NC1CCCc2ccccc21 (configuration not stated) | -24.4% | 
CC1CCc2sc3nc(N4CCN(CCO)CC4)n4ncnc4c3c2C1 (configuration not stated) |  | 20 µM (active)
CCN(C(=O)CSc1nnnn1-c1ccccc1OC)C1CCS(=O)(=O)C1 (configuration not stated) | 7.75% | 
CC(=O)c1ccc(NC(=O)CCNS(=O)(=O)c2cc(Br)cnc2N)cc1 | -1.13% | 
Cc1cc2c(cc1C)N(C(=O)CN1C(=O)c3ccccc3C1=O)C(C)(C)c1ssc(=S)c1-2 |  | 8.91 µM (active)
CCc1ccc(-c2nn(-c3ccccc3)cc2CSC(=N)N)cc1 |  | 10 µM (active)
Cc1ncoc1C(=O)NCCC(c1ccccc1)c1ccccc1 | -13.5% | 
CCOC(=O)C1=CN(Cc2ccc(Br)cc2)S(=O)(=O)N(C)C1C (configuration not stated) | -2.23% | 
Cc1nnc(NCCO)c2ccccc12 | 21.6% | 
C=C(C)COc1ccc(-c2nc(N)ncc2-c2ccccc2OC)c(O)c1 |  | 10 µM (active)
CCC1(C)COC(c2ccc(OC)c(OC)c2)OC1 (configuration not stated) | 10.1% | 
C#CC(C)(C)NC(=O)CSc1nc2c(c(=O)n(C)c(=O)n2C)n1CCCC | -15.9% | 
COc1ccc(-c2cc(C(=O)NCCCN3CCOCC3)no2)cc1 | -3.36% | 
Clc1ccc2c(c1)C1=C(C(c3ccncc3)O2)C(c2ccc(Br)cc2)n2ncnc2N1 (configuration not stated) |  | 12.6 µM (active)
COc1cccc(CN(C)CC(=O)Nc2ccccc2C(=O)Nc2ccccc2)c1 | -12.5% | 
COc1ccc(/C=C/C2=CC(C)(C)NC(=S)N2)c(OC)c1 |  | 14.1 µM (active)
Cc1nnc(N/N=C/c2ccccn2)[nH]c1=O |  | 3.55 µM (active)
CCN(CC)CCNc1nc(-c2ccc(OC(F)F)cc2)c(C)s1 |  | 17.8 µM (active)
CCCCNc1nc2c(c(=O)n(C)c(=O)n2C)n1Cc1cccc(OC)c1 |  | 6.31 µM (active)
COc1ccc(-n2c(-c3ccc(OC)c(OC)c3)n[nH]c2=S)cc1 | 5.22% | 

Structure (SMILES) | activity change, negative = inhibition | Potency
CN1C(=O)[C@H]2[C@@H](/C=C/c3ccccc3)N3C(=O)CN(Cc4ccc(-c5ccccc5)cc4)C(=O)[C@@]3(C)[C@H]2C1=O | 1.62% | 
Cc1ccc(Cn2c(NC(=O)c3ccco3)nc3ccccc32)cc1 | -3.39% | 
COc1ccc(-c2nc(CCNC(=O)c3ccc(Br)o3)cs2)cc1 |  | 10 µM (active)
O=C(O)c1ccc(Cn2c(=S)[nH]c3cc(Cl)ccc3c2=O)cc1 | 5.79% | 
CN(C)C(=O)CCc1ccc2c3c([nH]c2c1)[C@]1(CCc2ccccc2)[C@@H](C(=O)N2CCCCC2)C[C@H](CC(=O)NCCC2=CCCCC2)C(=O)N1CC3 | 12.1% | 
O=C(NCCS(=O)(=O)N1CCN(c2ccc(F)cc2)CC1)c1ccc2c(c1)OCO2 | -7.36% | 
CCN(CC)C(=O)CN(c1cccc([N+](=O)[O-])c1)S(=O)(=O)c1ccccc1 | -6.32% | 
COc1ccc(S(=O)(=O)N2CCOC23CCN(S(=O)(=O)c2ccc([N+](=O)[O-])cc2)CC3)cc1 | -26.6% | 
CCS(=O)(=O)NCCc1ccc(OC)c(OC)c1 | -0.766% | 
O=C(COC(=O)c1ccc(O)cc1O)c1ccc2c(c1)OCCO2 | -6.11% | 
COc1cnc(-c2ccccn2)nc1Oc1ccc(C(C)(C)C)cc1 |  | 10 µM (active)
COCCNC(=S)N/N=C/c1c(C)[nH]c2ccccc12 |  | 10 µM (active)
CC(C)c1ccc(NC(=S)NNc2ccc(Cl)c(C(=O)O)c2)cc1 | 8.76% | 
Cc1n[nH]c(=O)c2c(NC(=O)CSc3cc(Cl)ccc3Cl)oc(C)c12 | 2.48% | 
C#CCOCCOCCOCCNc1nc(N2CCN(C(=O)[C@H](CO)n3cc([C@@H](N)C(C)C)nn3)CC2)nc(N2CCN(C(=O)[C@H](CCC(=O)O)n3cc([C@@H](N)[C@H](C)CC)nn3)CC2)n1 | -8.15% | 
O=C1C(=O)N(c2ccccc2)C(c2ccccc2)C1c1ccccc1 (configuration not stated) | -16.7% | 
CCCC(NCC(=O)Nc1ccccc1C(=O)NC1CC1)c1ccccc1 (configuration not stated) | -16.5% | 
COc1c(C)cc(C(=O)C2CCCN(S(=O)(=O)c3c(C)noc3C)C2)cc1C (configuration not stated) |  | 10 µM (active)
CCn1c(SCC(=O)Nc2ccc(Br)cc2)nc2sc3c(c2c1=O)CCN(C)C3 |  | 4.47 µM (active)
CC[C@]1(C(=O)OC)[C@H]2C(=O)N(Cc3ccccc3)C(=O)[C@H]2[C@H]2CN=C(SCc3ccccc3)N21 | -13.1% | 
CN=C(Nc1cccc(S(=O)(=O)N2CCOCC2)c1)c1ccccc1 | -0.947% | 
Cc1cc(C)cc(NC(=O)C(c2ccccc2)N2CCN(CC(=O)N3CCCC3)CC2)c1 (configuration not stated) | -20.3% | 
O=C(CCc1ccc(S(=O)(=O)N2CCOCC2)cc1)OCC(=O)c1ccc(Br)cc1 | 8.2% | 
O=C(NC1C2CC3CC(C2)CC1C3)c1ccc(N2CCNCC2)c([N+](=O)[O-])c1 (configuration not stated) | -6.97% | 
O=c1c(Cl)c(NC2CC2)cnn1-c1ccccc1 | 13.3% | 
COc1ccc(/C=C/C(=O)c2ccc(OC)cc2O)cc1 | 1.23% [at 8.37 µM] | 

Structure (SMILES) | activity change, negative = inhibition | Potency
COC(=O)c1c(NC(=O)CCN2CCOCC2)sc2c1CCCC2 | -13.5% | 
O=C(NC(=S)Nc1ccc(Br)cc1F)C1CCCCC1 | 18.5% | 
CCC1([N+](=O)[O-])COC(c2ccc(C)cc2)OC1 (configuration not stated) | 3.04% | 
O=C1Cc2cc(S(=O)(=O)Nc3cccc(F)c3)ccc2N1 | 13.7% | 
O=C(CN1CCN(S(=O)(=O)c2ccc(Cl)s2)CC1)N1CCCCC1 | 3.28% | 
COc1ccc(OC)c(NC(=O)COC(=O)Cc2ccsc2)c1 | -5.62% | 
Cc1ccc(S(=O)(=O)N(Cc2cccc([N+](=O)[O-])c2)C(=O)N2CCN(C)CC2)cc1 | 0.369% | 
O=C(O)COc1ccc(/C=N/O)cc1Br | 14.8% | 
O=S(=O)(NC1CCCCC1)c1ccc(F)c2ccccc12 |  | 35.5 µM (active)
COc1cccc(CNS(=O)(=O)c2ccc3c(c2)CC(C)N3C(C)=O)c1 (configuration not stated) | -7.76% | 
Cc1ccc(Oc2cnn(-c3ccccc3)c(=O)c2Br)cc1 | 10.5% | 
CN(CC(=O)Nc1ccc(F)c(F)c1F)C(=O)Cn1cnc2c1c(=O)n(C)c(=O)n2C | 0.609% | 
O=C(Nc1ccc(N2CCN(C(=O)c3cccs3)CC2)cc1)c1cccnc1Cl | -12.3% | 
C=C(C)CNC(=O)c1ccc(OC2CCN(C(=O)COC)CC2)cc1 | 12.3% | 
NC(=O)C1(Nc2ccccc2Cl)CCCC1 | -11.2% | 
COc1ccc(-c2nc(N)ncc2-c2ccc(Cl)cc2)c(O)c1 | -24.2% | 
Cn1c(=O)c2c(nc(NCc3ccccc3)n2CC(N)=O)n(C)c1=O | 9.34% | 
Nc1ccc(Oc2ccc(Cl)cc2)cc1 |  | 7.94 µM (active)
O=C(CCNC(=O)c1ccccc1Cl)NN=Cc1ccco1 | 16% | 
COc1ccc(C2CC(c3cccs3)=Nc3ccccc3S2)cc1OC (configuration not stated) |  | 11.2 µM (active)
COc1ccc(C2CC(c3cccs3)=NN2c2ccc(F)cc2)cc1OC (configuration not stated) | -5.17% | 
COc1cccc(NC(=S)NCc2ccco2)c1 | -5.4% | 
Cc1ccc(S(=O)(=O)N2[C@@H](c3cccc4ccccc34)C(C(=O)O)=C[C@H]2C(C)(C)C)cc1 | 10.4% | 
CCN(CC)CCCNC(=O)c1cc2c(=O)[nH]c3ccc(C)cc3c2s1 | -15.9% | 
CC(NC(=O)c1ccc(N2CCNCC2)c([N+](=O)[O-])c1)C12CC3CC(CC(C3)C1)C2 (configuration not stated) | 17.7% | 
Cc1ccc(NC(=O)CN2CCc3ccccc3C2)cc1 | -2.8% | 

Structure (SMILES) | activity change, negative = inhibition | Potency
Fc1ccccc1COc1cccc2cccnc12 | -5.88% | 
COc1ccc(S(=O)(=O)Nc2ccc(S(=O)(=O)N3CCCCC3)cc2)cc1OC | -1.61% | 
CCCCn1c(N)c(N(CCC(C)C)C(=O)CC2OC(=O)c3ccccc32)c(=O)[nH]c1=O (configuration not stated) | 17.9% | 
O=C(C[n+]1cc(Br)cc2ccccc21)c1ccc(F)cc1 |  | 10 µM (active)
CN(C)S(=O)(=O)c1cccc(NC(=O)COC(=O)c2cc(=O)[nH]c(=O)[nH]2)c1 | 16.2% | 
CCOc1ccc(C(O)Cn2c(=N)n(CCN3CCCCC3)c3ccccc32)cc1 (configuration not stated) |  | 10 µM (active)
Cc1ccc(-n2nc3cc(Cl)c(NC(=O)c4ccco4)cc3n2)cc1 | -13.6% | 
C[C@H](CO)N1C[C@H](C)[C@@H](CN(C)S(=O)(=O)c2ccc(F)cc2)Oc2ccc(NC(=O)CCC(F)(F)F)cc2C1=O | 13.6% | 
Cn1c(CNC(=O)c2ccco2)nnc1SCC(=O)N1CCN(c2ccccc2)CC1 | 19.3% | 
Cc1cc([N+](=O)[O-])c(=O)[nH]c1C | 20.7% | 
O=C(NCCC1=CCCCC1)c1ccc(-n2cncn2)cc1 | 1.61% | 
O=C(Nc1ccc(NC(=O)c2ccc3c(c2)OCO3)cc1)c1cccc(Cl)c1 | 3.43% | 
CN(C)CCOc1ccc(Cl)cc1C(C)(C)C | 2.11% | 
CCOc1ccc(CC(=O)NCCS(=O)(=O)N2CCN(c3ccccc3)CC2)cc1 | -0.883% [at 8.37 µM] | 
COC(=O)CCc1sc(Nc2ccc(Br)cc2)nc1-c1ccc(OC)cc1 | 7.69% | 
CCN(CC(=O)Nc1ccccc1C(=O)NC1CC1)Cc1cccs1 | 0.258% | 
COc1ccc(Nc2nc(-c3cccnc3)nc3ccccc23)cn1 |  | 7.94 µM (active)
Cc1ccc(C)c(NS(=O)(=O)c2cc(Br)cnc2N)c1 | 3.9% | 
O=C(Nc1ccncc1)c1cc2ccccc2o1 | -23.4% | 
COc1cccc(NC(=O)c2ccccc2SC)c1 | -1.29% | 
Cc1ccc(CNC(=O)Cn2cnc3c(NCc4ccccc4)ncnc32)o1 | -2.28% | 
COc1ccc(CCNc2nc3ccc(C)cc3n3cnnc23)cc1OC | -4.98% | 
COc1ccc(N2CCN(C(=O)CCNC(=O)c3ccc(Br)cc3)CC2)cc1 | -26.5% | 
COc1cc(CC(=O)Nc2nc(-c3ccc(F)c(F)c3)cs2)cc(OC)c1OC |  | 10 µM (active)
